Out of some 310,000 compounds screened, about 14,000 (4.5%) showed an effect of 50% or more. Effects have a minus sign here. The sample holds strong results, similar compounds and a random draw of the others, so the mix is not that of the screen.
Target: human ether-à-go-go-related gene (hERG) potassium channel (human, UniProt Q12809)
Test: primary screen, population patch clamp on CHO cells stably expressing hERG; higher = less effect of the substance
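Note: peak tail current of the secondary pulse compared with the same well before compound.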

Chain of human ether-à-go-go-related gene (hERG) potassium channel (Q12809 whole entry, looked up): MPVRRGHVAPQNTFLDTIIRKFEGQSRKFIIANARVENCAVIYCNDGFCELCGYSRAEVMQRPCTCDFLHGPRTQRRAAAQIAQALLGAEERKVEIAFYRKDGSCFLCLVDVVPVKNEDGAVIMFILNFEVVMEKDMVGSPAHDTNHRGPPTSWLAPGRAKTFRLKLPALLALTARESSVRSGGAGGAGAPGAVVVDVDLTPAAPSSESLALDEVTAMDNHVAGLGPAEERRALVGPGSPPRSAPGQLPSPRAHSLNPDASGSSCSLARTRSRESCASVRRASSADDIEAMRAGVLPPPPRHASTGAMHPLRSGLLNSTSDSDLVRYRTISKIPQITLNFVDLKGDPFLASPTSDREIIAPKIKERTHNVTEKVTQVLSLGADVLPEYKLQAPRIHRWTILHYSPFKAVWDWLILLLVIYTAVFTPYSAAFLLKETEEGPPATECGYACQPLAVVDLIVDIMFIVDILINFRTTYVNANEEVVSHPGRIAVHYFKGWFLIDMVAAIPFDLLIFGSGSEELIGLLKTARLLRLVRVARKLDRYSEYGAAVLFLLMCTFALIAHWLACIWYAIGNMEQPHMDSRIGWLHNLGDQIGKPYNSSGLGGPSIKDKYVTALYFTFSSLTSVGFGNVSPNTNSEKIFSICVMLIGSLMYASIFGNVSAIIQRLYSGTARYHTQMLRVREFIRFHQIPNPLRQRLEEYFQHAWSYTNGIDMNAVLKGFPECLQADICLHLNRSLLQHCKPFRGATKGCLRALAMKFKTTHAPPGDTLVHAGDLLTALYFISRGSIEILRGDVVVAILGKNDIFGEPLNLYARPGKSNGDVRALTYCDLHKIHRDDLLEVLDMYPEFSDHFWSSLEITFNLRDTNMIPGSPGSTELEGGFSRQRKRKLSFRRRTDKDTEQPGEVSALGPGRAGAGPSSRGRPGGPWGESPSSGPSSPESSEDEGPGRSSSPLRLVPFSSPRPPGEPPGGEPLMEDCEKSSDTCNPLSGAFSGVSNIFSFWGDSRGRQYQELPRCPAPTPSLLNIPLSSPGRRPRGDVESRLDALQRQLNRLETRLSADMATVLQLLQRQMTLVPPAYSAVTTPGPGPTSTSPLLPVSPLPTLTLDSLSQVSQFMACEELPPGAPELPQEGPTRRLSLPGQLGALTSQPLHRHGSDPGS

Structure (SMILES) | hERG current change (%, negative = inhibition) at 10uM
COc1ccc(N2CCN(C(=O)c3cc(-c4ccc(F)cc4)[nH]c3C)CC2)cc1 | -67.4%
CC1(C)Cc2cccc(OCC(=O)N3CCN(c4ccccc4)CC3)c2O1 | -45.6%
CCOCCCNCc1ccc(OCc2ccc(F)cc2)c(OC)c1.Cl | -33.6%
CCOCCn1c(CN2CCN(C)CC2)nc2c1c(=O)n(C)c(=O)n2C | 3.97%
COc1cccc(CNC(=O)CCNC(=O)c2ccc(Br)o2)c1 | 11.2%
c1cc(-c2ccncc2)ccn1 | 20.9%
Cc1nc2scc(C)n2c(=O)c1S(=O)(=O)NCC1CCN(Cc2ccc(F)cc2)CC1 | -49.7%
O.Oc1cc(O)c2c(c1)O[C@H](c1ccc(O)c(O)c1)[C@@H](O)C2 | 17.4%
COc1cc2nc(N3CCN(C(=O)c4ccco4)CC3)nc(N)c2cc1OC.Cl | -35.9%
COc1ccc(F)c(CN2CCC(n3nccc3NC(=O)CCCc3ccccc3)CC2)c1 | -86.7%
CCOC(=O)C1=C(N)Oc2c(oc(CO)cc2=O)C1c1c(F)cccc1Cl (centres unmarked) | 0.47%
Cc1cc(C)n(-c2ccc(C(=O)Nc3cccc([N+](=O)[O-])c3)cc2)n1 | 40.2%
COc1ccc(-c2nc3cc(C)ccn3c2NCc2ccc3c(c2)OCO3)cc1 | -67.5%
Cc1cc(Cl)ccc1OCc1n[nH]c(=S)n1C1CCCCC1 | 21.1%
CC1(C(=O)N/N=C/c2ccc3c(c2)OCO3)CC1(Br)Br (centres unmarked) | -5.57%
Cc1ccc2c(c1)N(C(=O)CCC(=O)NCc1ccccn1)CC(C)O2 (centres unmarked) | -7.23%
CC(C)n1c(SCC(=O)Nc2ccc(F)cc2)nnc1C1CC1 | -50.1%
COc1ccc(N2CCN(CCNC(=O)Nc3ccc(C)c(Cl)c3)CC2)cc1 | 15.9%
NC(=O)c1coc(-c2ccccc2)n1 | 12.9%
CCOc1ccc2nc(NC(=O)Nc3cccs3)sc2c1 | 18%
COc1ccc(C(=O)OCn2nnc3ccccc3c2=O)cc1OC | 8.71%
Cn1ncc(C#N)c1NC(=O)C1CC(c2ccc(Cl)c(Cl)c2)=NO1 (centres unmarked) | -9.94%

Structure (SMILES) | hERG current change (%, negative = inhibition) at 10uM
COc1ccc(Cl)c2sc(N(CCN(C)C)C(=O)CCS(=O)(=O)c3ccc(C)cc3)nc12.Cl | -7.51%
COc1ccc(Cn2c(=O)[nH]c3cc(C(=O)NC4CCN(Cc5ccccc5)CC4)ccc32)cc1 | -3.88%
CN1OC(Cn2cc(C#N)c(=O)n(C)c2=O)CC1c1ccccc1 (centres unmarked) | 12.5%
Cl.Cn1c(=N)n(CC(O)c2cccc3ccccc23)c2ccccc21 (centres unmarked) | -67%
Cc1ccc(-c2nc(-c3ccccn3)sc2CC(=O)O)cc1 | 2.76%
Fc1ccc(-c2csc(N3CCSCC3)n2)cc1 | 17.6%
CCOc1ccc(C(=O)Nc2ccc(S(=O)(=O)Nc3cc(C)on3)cc2)cc1 | -9.73%
CCC(C)NC(=O)c1ccc(CSc2nc3ccncc3n2Cc2ccc(F)cc2)cc1 (centres unmarked) | -59%
CC(C)N1CCC(N2CCN(Cc3cc(F)ccc3-n3cccn3)CC2CCO)CC1 (centres unmarked) | -8.1%
C/C(=N\NC(=O)c1ccncc1)c1cccc(NC(=O)c2ccc(C(C)(C)C)cc2)c1 | -53.7%
CC(=O)C1=C(c2ccccc2)NC(=O)NC1c1ccc(O)c(Cl)c1 (centres unmarked) | 17.6%
O=c1c2ccccc2nc(SCc2ccccc2)n1CC1CCCO1 (centres unmarked) | -6.67%
CCOc1ccccc1NC(=O)C(c1ccccc1)N1CCN(C(=O)c2ccco2)CC1 (centres unmarked) | -57.7%
c1ccc2c(N3CCCCC3)nc(N3CCCC3)nc2c1 | -69.6%
O=C(NCc1cccnc1)c1cccc2c1C(=O)N(Cc1cccnc1)C2 | -11%
Nc1nc(NC(=O)c2cccnc2)nn1-c1ccccc1 | 18.8%
COC(=O)CCSc1cc(NCCOC(C)=O)c([N+](=O)[O-])c2nonc12 | -25.6%
COc1ccc(-c2csc(COC(=O)C(C)(C)C)n2)cc1 | 18%
CC(C)Cc1nnc(NC(=O)CCC(=O)N2CCN(c3ccc([N+](=O)[O-])cc3)CC2)s1 | -72.3%
CC(=O)OCn1ncc(N2CCOCC2)c(Br)c1=O | 16.5%
OC(COc1ccc(Cl)cc1)CN1CCN(c2ccccn2)CC1 (centres unmarked) | -68%
CN1CCN(CC(O)(c2ccc(Cl)cc2)c2ccc(Cl)cc2)CC1 | -73.3%

Structure (SMILES) | hERG current change (%, negative = inhibition) at 10uM
O=C(CN1CCN(Cc2ccccc2Cl)CC1)N=Nc1c(O)[nH]c2ccccc12 | -61.3%
CCn1c(-c2ccc([N+](=O)[O-])cc2)n[nH]c1=S | 9.07%
Cc1[nH]n(-c2ccc([N+](=O)[O-])cc2)c(=O)c1C=NCCN1CCN(C(=O)C(C)C)CC1 | -64.2%
Cc1ccc2nc(N(CCCN(C)C)C(=O)c3ccc4c(c3)CCCC4)sc2c1.Cl | -71.5%
O=C(COC(=O)c1cc(S(=O)(=O)N2CCCCC2)ccc1N1CCOCC1)NCCc1ccc(F)cc1 | -25.5%
Cc1ccc(CN2CCc3[nH]c(=O)[nH]c(=O)c3C2)cc1 | 17.5%
CCOc1c2ccc(C(=O)NCCCCc3ccccc3)cc2nn1CC | -14.1%
CC(C)NC(=O)CN1C(=O)C(=O)c2ccccc21 | -9.78%
Cn1c(=O)c2c(ncn2CC(COCc2ccccc2)OCc2ccccc2)n(C)c1=O (centres unmarked) | -12.1%
O=C(Nc1ccccc1Cl)C1(c2ccccc2)CC1(Cl)Cl (centres unmarked) | -0.213%
COc1ccc(-c2[nH]ncc2Oc2ccccc2OC)c(O)c1 | -11.3%
Cc1ccc(C)c(NC(=O)Cc2nc(CCl)cs2)c1 | -14.1%
COc1ccc(NC2c3ccccc3C(=O)N2c2ccccn2)cc1Cl (centres unmarked) | -5.24%
COc1ccccc1NC(=O)CCN1CCN(Cc2ccccc2)CC1 | -22.3%
Cc1ccc(CN2CCN(Cc3cnc(N4CCOCC4)s3)CC2CCO)cc1 (centres unmarked) | -46.7%
CCOc1ccccc1N(C(=O)c1ccccc1Cl)C1=NC(C)(C)CS1 | -2.51%
O=C1NC(=O)/C(=C\c2ccc(Br)o2)S1 | 21%
CCCCn1nc(C(=O)NC2=NCCS2)c2ccccc2c1=O | -16.3%
CC(C)[C@H](NC(=O)OCc1ccccc1)C(=O)OCc1cc(=O)oc2cc(O)ccc12 | -46.7%
Cc1ccccc1-n1c(SC(C)C(N)=O)nnc1-c1cccnc1 (centres unmarked) | -6.92%
Cc1cc(S(=O)(=O)NCC(c2ccc3c(c2)OCO3)N2CCOCC2)ccc1F (centres unmarked) | -20.7%
O=C(O)c1ccc(-n2nnnc2SCc2cccc(Br)c2)cc1 | 13.2%

Structure (SMILES) | hERG current change (%, negative = inhibition) at 10uM
Cc1ncc(CN2CCC(N3CCC(C(=O)N4CCCC4)CC3)CC2)s1 | -18.1%
CCc1ccc2[nH]c3nc(N/N=C/c4ccc(O)cc4O)nnc3c2c1 | 3.31%
COc1ccc(SC[C@H](Cc2ccccc2)N2CCN(CCc3ccccc3)CCC2=O)cc1 | -74.6%
CC(Oc1ccccc1)C(=O)N=C1SC2CS(=O)(=O)CC2N1Cc1ccc(F)cc1 (centres unmarked) | -24.6%
COCCCNC(=O)CSc1nc2ccccc2c(=O)n1Cc1ccc2c(c1)OCO2 | 12.4%
O=C(Nc1cccc(F)c1)Nc1ccc(Cl)cn1 | 7.51%
CC(=O)Nc1ccc(NS(=O)(=O)c2ccc(-c3cnc(C4CC4)o3)cc2)cc1 | 3.37%
CCOC(=O)c1ccc(-[n+]2c(-c3ccccc3)cc(-c3ccccc3)cc2-c2ccccc2)cc1.[O-][Cl+3]([O-])([O-])[O-] | -77.9%
c1ccc(-c2nnc(CSc3nnc(-c4ccncc4)n3Cc3ccco3)o2)cc1 | -29.8%
COc1ccc(S(=O)(=O)N2CCc3ccccc32)cc1C(=O)N1CCOCC1 | -0.239%
COc1ccc(Nc2nc(C(=O)NCc3ccco3)cs2)cc1 | -14.4%
CC(=C1C(=O)c2ccccc2C1=O)N1CCN(C/C=C/c2ccccc2)CC1 | -55.6%
Cc1cccc(C(=O)NNC(=O)c2ccccc2-n2cccc2)c1 | 11.7%
CCOC(=O)N1CCC(NC(=O)c2cccs2)CC1 | 6.2%
CN(C)S(=O)(=O)c1cccc(NC(=O)COC(=O)CNC(=O)c2cccc([N+](=O)[O-])c2)c1 | -39.6%
C=CC[n+]1c(C)csc1Nc1cccc(Br)c1.[Br-] | -6.64%
Cc1ccccc1Nc1nnc(C)c(=O)[nH]1 | -11.3%
CC(C)C[C@H](NC(=O)c1[nH]cnc1C(=O)N[C@@H](Cc1ccccc1)C(=O)OCc1ccccc1)C(=O)OCc1ccccc1 | 21.6%
CCC1CCCCN1CCCNC(=O)c1cc2c(Cl)nc3ccccc3c2s1 (centres unmarked) | -76.6%
O=C(CCNC(=O)Cn1ccc2ccccc2c1=O)NCCCN1CCN(c2ccccc2F)CC1 | 10.1%

Reference: paper PMC4336329 (PLoS ONE, 2015)
